What all share (assay): NCI-60 one-dose screen, 48 h (100 = growth as untreated, 0 = no growth, -100 = all killed)
Common to all, as to conditions: 10 µM

Test [1] has as its system DU-145 prostate.
Test [2] concerns MALME-3M melanoma.
Test [3] has as its system MDA-MB-231 breast.
Test [4] has as its system RXF 393 renal.
For test [5], the system named is SF-268 CNS.
Test [6] relates to SF-295 CNS.
The subject of test [7] is SF-539 CNS.
For test [8], the system named is UACC-257 melanoma.
The subject of test [9] is M14 melanoma.

Structures are written as SMILES. This is part of a sample that, as a whole, favours compounds with a hit. Of some 83,000 tested, about 20% had one in any assay.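 Negative percent growth values reflect cell death: -40 means 40% of the cells present at the start died, and -100 means all died.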 Values without a mark were called inactive. Activity calls are given as the source filed them. The calls were made as follows: active = growth percent below 10; inactive = the rest.

Regarding `CCCCCOC(=O)Nc1nc(=O)n(C2O[C@H](C)[C@@H](O)[C@H]2O)cc1F` (stereo not given in full), the growth in test [1] is 115%; in test [2], 103%; in test [3], 90.9%; in [4], 98.1%; in [5] it was 95.4%; in [6], 98.1%. Further, the growth in [7] was 101%; in test [8], 96.2%; in test [9] it was 108%.

For `CN1CCN(c2cc3c(cc2F)c(=O)c(C(=O)O)cn3-c2ccc(F)cc2)CC1`, the growth in test [1] is 118%; in test [2], 96.3%; in test [3] it was 109%; in test [4], 116%; in [5] it was 93.2%; in test [6], 99.8%. For the same molecule, the growth in test [7] is 99.7%; in test [8] it was 105%; in test [9] it was 93%.

As to `Cc1cc(CC(C)CC(C)(C)C)n(O)c(=O)c1` (stereo not given) (tested in a mixture with another compound), the growth in [1] was 19.5%; in [2], 8.49% (active); in test [3], 38.3%; in [4], 42.1%; in test [5] it was 14.4%; in [6], 6.87% (active). The growth was 6.73% (active) in test [7], -1.79% (active) in test [8] and -35.9% (active) in test [9].

Take `C#C[C@]1(O)CCC2C3CCc4cc(OC5CCCC5)ccc4C3CC[C@@]21C` (stereo not given in full): the growth in test [1] was 89%; in test [2] it was 121%; in [3], 50.6%; in test [4], 97.7%; in test [5] it was 71.3%; in test [6] it was 77.2%. Besides, the growth in test [7] is 101%; in test [8] it was 92.6%; in [9], 80.2%.

Consider `CN1C(C(=O)Nc2ccccn2)=C(O)c2sc(Cl)cc2S1(=O)=O`, for which the growth in [1] was 106%; in test [2], 102%; in [3] it was 105%; in test [4], 111%; in [5], 100%; in test [6] it was 94.8%. In addition, the growth was 117% in test [7], 100% in [8] and 108% in test [9].

As to `CCc1cc(Cl)c(OC)c(C(=O)NCC2CCCN2CC)c1O` (stereo not given), the growth was 102% in test [1]; 108% in test [2]; 50.6% in test [3]; 73% in test [4]; 98.2% in [5]; 85% in test [6]. Moreover, the growth was 103% in [7], 87.7% in [8] and 103% in [9].

For `OC(CNc1ccnc2cc(Cl)ccc12)CNC1CCCCC1` (stereo not given), the growth in test [1] was 91.6%; in test [2], 101%; in test [3] it was 54.4%; in test [4], 33.5%; in [5], 89.8%; in [6], 83.5%. Further, the growth in test [7] was 63.1%; in test [8], -37.5% (active); in test [9], -15.6% (active).

With `CCc1c2c(nc3ccc(OC(=O)N4CCC(N5CCCCC5)CC4)cc13)-c1cc3c(c(=O)n1C2)COC(=O)[C@]3(O)CC`, the growth in test [1] is -5.72% (active); in test [2] it was 36.2%; in [3], 102%; in [4], 37.7%; in test [5], 12.5%; in test [6] it was -24.5% (active). The growth in test [7] is -22.1% (active); in [8] it was 57.6%; in test [9], 2.35% (active).

As for `Clc1ccc2c(c1)C(N1CCNCC1)=Nc1ccccc1O2`, the growth is 68.4% in test [1]; 2.69% (active) in test [2]; 19.4% in [3]; 27.2% in test [4]; 52.9% in [5]; 58% in test [6]. The values for the growth in test [7], in test [8] and in test [9] were 73.4%, -18.3% (active) and 15.7%, respectively.

Turning to `CCN1CC(CCN2CCOCC2)C(C(c2ccccc2)c2ccccc2)C1=O` (stereo not given), the growth in test [1] is 118%; in [2], 120%; in [3] it was 87.6%; in test [4] it was 107%; in test [5], 112%; in [6] it was 89.9%. Also, the growth in [7] was 111%; in [8] it was 105%; in test [9], 108%.

Regarding `C=C1CCC2(C#N)[C@H]3[C@H](CC[C@@H]2C)[C@@H](C)C[C@@H](CC(C)(C)NC(=O)CN2CCC2=O)[C@H]13` (stereo not given in full), the growth in test [1] was 89.5%; in test [2], 83.2%; in test [3], 47.6%; in [4] it was 55.5%; in [5] it was 63.3%; in test [6], 60.5%. The growth was 47% in [7] and 80.8% in test [8].

For the molecule `CO[C@H]1CC(O[C@@H]2/C(C)=C/C[C@@H]3C[C@@H](C[C@]4(C=C[C@H](C)[C@@H](C5CCCCC5)O4)O3)OC(=O)[C@@H]3C=C(C)[C@@H](O)[C@H]4OC/C(=C\C=C\[C@@H]2C)[C@]43O)O[C@@H](C)C1O[C@H]1C[C@H](OC)[C@@H](O)[C@H](C)O1` (stereo not given in full), the growth in [1] was -98.4% (active); in [2] it was -68.1% (active); in test [3], -81.1% (active); in test [4], -95.5% (active); in test [5], -81.5% (active); in test [6], -84.6% (active). Besides, the growth in [7] was -72.3% (active); in test [8] it was -84% (active); in test [9], -88% (active).

`C[C@@H](O)[C@H]1C(=O)N2C(C(=O)O)=C(SC3CN[C@H](C(=O)N(C)C)C3)[C@H](C)[C@H]12` (stereo not given in full): the growth in test [1] is 110%; in test [2], 92.9%; in [3], 99.6%; in [4], 114%; in test [5], 105%; in test [6] it was 96.2%. Besides, the growth in test [7] is 113%; in [8], 106%.

These data come from PubChem BioAssay (NCI).
